From the supplement of paper PMC12067093, “Discovery and optimisation of a covalent ligand for TRIM25 and its application to targeted protein ubiquitination” (Chemical Science, 2025)
About 21,000 targets were measured; listed, in parts, are those with the largest changes and a random draw of the rest.

Compound: Cc1cc(ccc1-c1ccccc1)C(=O)N1CCCN(CC1)C(=O)CCl [compound 10]
Assay: probe-labelled cysteine peptide fold change vs DMSO (competition) (log2 fold change); higher = less target engagement (more negative = stronger competition)
Conditions: THP-1, incubation time: 4 h
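Further: competitive profiling in live THP-1 cells: cysteine peptides tagged with an iodoacetamide desthiobiotin (IA-DTB) probe, intensity after compound treatment relative to DMSO-treated cells.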

Chain of UniProt P56192 (P56192 whole entry, looked up): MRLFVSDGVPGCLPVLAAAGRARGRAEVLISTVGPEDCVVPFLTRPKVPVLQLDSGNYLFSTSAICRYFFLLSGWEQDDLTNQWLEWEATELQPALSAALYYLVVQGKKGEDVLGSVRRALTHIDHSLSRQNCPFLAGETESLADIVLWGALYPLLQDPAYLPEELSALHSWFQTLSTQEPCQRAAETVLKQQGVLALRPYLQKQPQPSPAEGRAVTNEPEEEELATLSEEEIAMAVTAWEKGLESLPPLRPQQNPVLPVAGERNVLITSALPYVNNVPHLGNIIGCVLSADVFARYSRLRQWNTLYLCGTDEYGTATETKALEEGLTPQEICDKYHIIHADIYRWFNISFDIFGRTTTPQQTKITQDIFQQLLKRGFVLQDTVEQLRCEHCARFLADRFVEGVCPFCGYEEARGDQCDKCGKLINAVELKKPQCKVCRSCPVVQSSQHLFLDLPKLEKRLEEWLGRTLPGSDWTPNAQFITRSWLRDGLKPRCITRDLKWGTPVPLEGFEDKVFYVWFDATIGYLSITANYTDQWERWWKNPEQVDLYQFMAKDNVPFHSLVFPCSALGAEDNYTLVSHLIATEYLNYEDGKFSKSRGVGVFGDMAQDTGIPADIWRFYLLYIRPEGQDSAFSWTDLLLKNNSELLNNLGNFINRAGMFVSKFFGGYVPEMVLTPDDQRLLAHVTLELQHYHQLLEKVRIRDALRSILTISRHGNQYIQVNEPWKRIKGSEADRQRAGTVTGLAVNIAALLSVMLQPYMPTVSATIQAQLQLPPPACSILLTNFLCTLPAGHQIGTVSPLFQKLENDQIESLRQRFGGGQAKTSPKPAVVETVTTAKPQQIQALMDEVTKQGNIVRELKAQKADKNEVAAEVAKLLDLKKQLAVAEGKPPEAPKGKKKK
Chain of UniProt Q9Y6C9 (Q9Y6C9 whole entry, looked up): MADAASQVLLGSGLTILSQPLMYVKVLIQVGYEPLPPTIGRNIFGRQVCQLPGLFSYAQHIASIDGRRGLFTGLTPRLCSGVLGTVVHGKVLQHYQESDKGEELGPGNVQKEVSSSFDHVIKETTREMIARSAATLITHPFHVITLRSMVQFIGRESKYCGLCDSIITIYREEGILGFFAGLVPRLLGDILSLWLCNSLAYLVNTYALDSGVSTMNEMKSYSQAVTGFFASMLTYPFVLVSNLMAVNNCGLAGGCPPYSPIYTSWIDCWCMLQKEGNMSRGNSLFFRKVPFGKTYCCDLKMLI
Chain of UniProt O75608 (O75608 whole entry, looked up): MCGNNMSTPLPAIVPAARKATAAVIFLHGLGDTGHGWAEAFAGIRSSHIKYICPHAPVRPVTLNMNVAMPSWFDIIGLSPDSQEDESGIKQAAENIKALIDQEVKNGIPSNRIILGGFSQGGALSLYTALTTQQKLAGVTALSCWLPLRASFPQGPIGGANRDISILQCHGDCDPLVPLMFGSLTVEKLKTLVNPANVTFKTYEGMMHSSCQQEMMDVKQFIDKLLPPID
Chain of UniProt Q9HCC0 (Q9HCC0 whole entry, looked up): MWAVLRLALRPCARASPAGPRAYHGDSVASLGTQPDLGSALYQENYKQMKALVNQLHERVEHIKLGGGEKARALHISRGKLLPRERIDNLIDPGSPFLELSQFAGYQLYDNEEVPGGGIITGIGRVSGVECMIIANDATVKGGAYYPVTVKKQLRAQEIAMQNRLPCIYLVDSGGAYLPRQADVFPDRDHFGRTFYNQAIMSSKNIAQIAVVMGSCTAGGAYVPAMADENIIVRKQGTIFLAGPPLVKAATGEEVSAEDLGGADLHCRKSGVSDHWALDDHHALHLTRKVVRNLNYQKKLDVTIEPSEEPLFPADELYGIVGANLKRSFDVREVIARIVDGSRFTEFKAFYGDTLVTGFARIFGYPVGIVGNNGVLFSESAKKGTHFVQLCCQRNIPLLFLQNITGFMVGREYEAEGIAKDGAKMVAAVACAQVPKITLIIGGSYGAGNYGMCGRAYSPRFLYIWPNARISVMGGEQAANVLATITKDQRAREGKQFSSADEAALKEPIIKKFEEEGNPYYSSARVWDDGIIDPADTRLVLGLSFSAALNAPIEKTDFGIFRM
Chain of UniProt P48449 (P48449 whole entry, looked up): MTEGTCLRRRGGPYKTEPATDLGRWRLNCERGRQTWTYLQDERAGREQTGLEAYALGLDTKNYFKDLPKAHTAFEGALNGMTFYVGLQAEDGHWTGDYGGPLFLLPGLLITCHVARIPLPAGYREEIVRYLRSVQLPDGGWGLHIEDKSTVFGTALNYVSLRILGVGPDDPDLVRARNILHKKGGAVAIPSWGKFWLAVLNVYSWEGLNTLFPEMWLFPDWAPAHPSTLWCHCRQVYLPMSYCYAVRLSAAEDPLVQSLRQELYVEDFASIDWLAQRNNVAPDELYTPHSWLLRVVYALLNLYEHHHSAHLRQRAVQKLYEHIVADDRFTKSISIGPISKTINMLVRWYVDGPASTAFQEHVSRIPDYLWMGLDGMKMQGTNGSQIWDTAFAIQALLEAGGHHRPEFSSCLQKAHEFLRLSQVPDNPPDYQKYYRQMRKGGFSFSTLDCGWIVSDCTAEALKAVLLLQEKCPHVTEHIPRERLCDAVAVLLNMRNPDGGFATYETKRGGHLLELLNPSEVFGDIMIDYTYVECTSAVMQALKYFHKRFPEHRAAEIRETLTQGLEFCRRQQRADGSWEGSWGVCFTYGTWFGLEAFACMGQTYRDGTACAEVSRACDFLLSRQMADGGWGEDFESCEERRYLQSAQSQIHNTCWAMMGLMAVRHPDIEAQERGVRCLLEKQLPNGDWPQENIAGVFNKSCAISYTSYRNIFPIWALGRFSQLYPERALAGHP
Chain of UniProt Q96EZ8 (Q96EZ8 whole entry): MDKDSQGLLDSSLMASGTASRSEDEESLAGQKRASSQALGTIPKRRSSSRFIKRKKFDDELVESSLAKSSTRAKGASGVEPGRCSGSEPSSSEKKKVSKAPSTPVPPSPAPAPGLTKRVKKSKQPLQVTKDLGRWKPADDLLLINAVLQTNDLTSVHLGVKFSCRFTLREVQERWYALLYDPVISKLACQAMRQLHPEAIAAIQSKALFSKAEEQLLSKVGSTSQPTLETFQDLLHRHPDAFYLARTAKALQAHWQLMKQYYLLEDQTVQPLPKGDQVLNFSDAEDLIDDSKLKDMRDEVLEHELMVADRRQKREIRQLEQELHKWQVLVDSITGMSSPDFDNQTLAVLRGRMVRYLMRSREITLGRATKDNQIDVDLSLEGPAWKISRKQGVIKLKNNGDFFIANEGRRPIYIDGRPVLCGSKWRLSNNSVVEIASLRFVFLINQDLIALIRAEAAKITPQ
Chain of UniProt Q93052 (Q93052 whole entry, looked up): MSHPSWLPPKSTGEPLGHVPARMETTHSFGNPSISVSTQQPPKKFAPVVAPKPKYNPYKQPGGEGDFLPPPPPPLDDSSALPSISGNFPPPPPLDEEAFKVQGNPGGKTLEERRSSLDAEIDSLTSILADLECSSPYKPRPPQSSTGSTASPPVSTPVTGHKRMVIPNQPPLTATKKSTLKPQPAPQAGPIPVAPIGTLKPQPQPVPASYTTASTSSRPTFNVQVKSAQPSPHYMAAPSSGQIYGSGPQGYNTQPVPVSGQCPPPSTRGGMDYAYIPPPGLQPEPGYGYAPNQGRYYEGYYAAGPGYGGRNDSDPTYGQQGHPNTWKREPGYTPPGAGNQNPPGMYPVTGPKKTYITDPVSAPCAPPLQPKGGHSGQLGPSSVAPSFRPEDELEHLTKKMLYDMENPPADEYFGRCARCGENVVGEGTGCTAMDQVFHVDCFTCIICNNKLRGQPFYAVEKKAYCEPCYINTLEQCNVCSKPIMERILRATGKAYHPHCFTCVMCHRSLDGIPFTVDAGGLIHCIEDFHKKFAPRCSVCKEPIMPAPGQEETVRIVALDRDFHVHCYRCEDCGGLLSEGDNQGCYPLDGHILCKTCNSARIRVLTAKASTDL
Chain of UniProt Q8N1G4 (Q8N1G4 whole entry, looked up): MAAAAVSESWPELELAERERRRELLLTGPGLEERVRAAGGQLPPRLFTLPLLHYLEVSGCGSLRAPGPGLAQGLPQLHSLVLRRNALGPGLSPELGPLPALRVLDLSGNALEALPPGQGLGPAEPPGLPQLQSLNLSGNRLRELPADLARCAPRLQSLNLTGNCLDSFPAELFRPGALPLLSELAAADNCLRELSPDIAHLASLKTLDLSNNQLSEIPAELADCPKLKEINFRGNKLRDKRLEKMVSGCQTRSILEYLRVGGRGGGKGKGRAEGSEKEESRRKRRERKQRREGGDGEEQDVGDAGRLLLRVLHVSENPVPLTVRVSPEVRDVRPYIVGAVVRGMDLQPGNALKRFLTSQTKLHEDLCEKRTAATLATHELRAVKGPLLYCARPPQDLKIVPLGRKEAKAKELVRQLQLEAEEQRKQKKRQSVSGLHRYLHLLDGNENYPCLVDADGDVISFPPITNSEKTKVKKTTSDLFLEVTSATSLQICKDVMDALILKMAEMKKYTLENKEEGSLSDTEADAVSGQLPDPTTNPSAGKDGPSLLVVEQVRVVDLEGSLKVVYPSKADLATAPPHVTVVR
Chain of UniProt Q9NXB0 (Q9NXB0 whole entry): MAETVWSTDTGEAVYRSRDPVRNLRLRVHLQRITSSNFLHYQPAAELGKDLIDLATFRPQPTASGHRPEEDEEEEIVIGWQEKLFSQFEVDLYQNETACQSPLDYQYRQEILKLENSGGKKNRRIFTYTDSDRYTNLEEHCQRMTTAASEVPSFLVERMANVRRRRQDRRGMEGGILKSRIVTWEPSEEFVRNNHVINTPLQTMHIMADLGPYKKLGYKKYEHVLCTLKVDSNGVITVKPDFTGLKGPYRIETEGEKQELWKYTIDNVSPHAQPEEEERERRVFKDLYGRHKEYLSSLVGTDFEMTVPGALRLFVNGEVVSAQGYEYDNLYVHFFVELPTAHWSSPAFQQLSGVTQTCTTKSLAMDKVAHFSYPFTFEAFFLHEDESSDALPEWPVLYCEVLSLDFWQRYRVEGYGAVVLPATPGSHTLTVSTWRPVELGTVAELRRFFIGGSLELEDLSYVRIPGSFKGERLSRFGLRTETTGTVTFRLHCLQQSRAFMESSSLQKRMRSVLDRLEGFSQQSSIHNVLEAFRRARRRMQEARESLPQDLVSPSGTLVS

Target | probe-labelled cysteine peptide fold change (10 µM) | probe-labelled cysteine peptide fold change (50 µM)
MAP4K1_Q92918_334+335_SSSLGIPDADCCR (UniProt Q92918) | -0.26 | -1.18
LSS_P48449_471_CPHVTEHIPR (UniProt P48449) | -0.184 | -0.209
MTMR10_Q9NXD2_70_LICSNFK (UniProt Q9NXD2) | -0.125 | -0.103
MYBBP1A_Q9BQG0_623_SPAESCDLLGDIQTCIR (UniProt Q9BQG0) | -0.0385 | -0.16
MTR_Q99707_798_NIVGVVLGCNNFR (UniProt Q99707) | 0.00546 | -0.26
MCEE_Q96PE7_166_DCGGVLVELEQA (UniProt Q96PE7) | -0.0643 | 0.17
MRPL37_Q9BZE1_104_DQACYIFHHR (UniProt Q9BZE1) | 0.0327 | -0.253
LIMS1_P48059_281_AWCVNCFACSTCNTK (UniProt P48059) | 0.00276 | 0.175
MYH9_P35579_671_CIIPNHEKK (UniProt P35579) | -0.188 | -1.18
MGAT2_Q10469_386_KTCRPSTQSAQIESLLNNNK (UniProt Q10469) | -0.194 | -0.657
LIMS1_P48059_193_MGVPICGACR (UniProt P48059) | -0.104 | -0.269
MOB4_Q9Y3A3_134_HTLDGAACLLNSNK (UniProt Q9Y3A3) | -1.14 | -3.77
MYBBP1A_Q9BQG0_338_HYGEHVCTAK (UniProt Q9BQG0) | 0.0441 | 0.083
MDN1_Q9NU22_3195_ELLCQLLTSLHHFVGEGESK (UniProt Q9NU22) | -0.696 | -1.2
LRPPRC_P42704_571_YCQEPR (UniProt P42704) | 0.261 | 0.6
MTRR_Q9UBK8_64_AIAEEICEQAVVHGFSADLHCISESDKYDLK (UniProt Q9UBK8) | -0.113 | -0.379
MACF1_Q9UPN3_5309_DCDVQGLEHDMEEINAR (UniProt Q9UPN3) | 0.0885 | 0.126
LRRFIP1_Q32MZ4_456_CMVEVPQELETSTGHSLEK (UniProt Q32MZ4) | -0.167 | -0.23
MITD1_Q8WV92_226_FSLGYCDFDLRPCHETTVDIFHK (UniProt Q8WV92) | 0.0984 | 0.0591
MLST8_Q9BVC4_34_FWQAHSGICTR (UniProt Q9BVC4) | -0.182 | 0.0338

Target | probe-labelled cysteine peptide fold change (10 µM) | probe-labelled cysteine peptide fold change (50 µM)
LRRC47_Q8N1G4_367_LHEDLCEK (UniProt Q8N1G4) | -0.211 | -0.0285
LRCH3_Q96II8_148_NQLSTLPVHLCNLPLK (UniProt Q96II8) | 0.138 | 0.0632
MYD88_Q99836_168_FDAFICYCPSDIQFVQEMIR (UniProt Q99836) | 0.412 | -1.05
MCM5_P33992_221_CVDFQTLK (UniProt P33992) | 0.05 | -0.397
MCRS1_Q96EZ8_84_CSGSEPSSSEK (UniProt Q96EZ8) | -0.0254 | -0.104
MRPL42_Q9Y6G3_45_STYSPLPDDYNCNVELALTSDGR (UniProt Q9Y6G3) | 0.0794 | -0.1
LYPLA1_O75608_144_LAGVTALSCWLPLR (UniProt O75608) | 0.21 | 0.0595
MRC2_Q9UBG0_201_YDNQWFHGCTSTGR (UniProt Q9UBG0) | -2.14 | -2.04
MTCH2_Q9Y6C9_49_QVCQLPGLFSYAQHIASIDGR (UniProt Q9Y6C9) | -0.0446 | 0.0916
LRR1_Q96L50_5_LHCEVEVISR (UniProt Q96L50) | -0.12 | 0.0535
MICALL1_Q8N3F8_597_GSSGPQPAKPCSGATPTPLLLVGDR (UniProt Q8N3F8) | -0.17 | -0.459
LONP1_P36776_909_AGVTCIVLPAENKK (UniProt P36776) | -0.00288 | -0.138
MAK16_Q9BXY0_39_NEYSLTGLCNR (UniProt Q9BXY0) | 0.173 | -0.348
LPP_Q93052_524_SLDGIPFTVDAGGLIHCIEDFHKK (UniProt Q93052) | -0.0384 | -0.452
MMS19_Q96T76_750_ELLELSCCHSCPFSSTAAAK (UniProt Q96T76) | -0.103 | -1.11
MCCC2_Q9HCC0_267_AATGEEVSAEDLGGADLHCR (UniProt Q9HCC0) | -0.421 | -1.1
MKS1_Q9NXB0_226_KYEHVLCTLK (UniProt Q9NXB0) | -0.112 | 0.305
MCM5_P33992_355_AIACLLFGGSRK (UniProt P33992) | -0.159 | -0.759
MARS_P56192_38_AEVLISTVGPEDCVVPFLTRPK (UniProt P56192) | -0.0722 | 0.0548
